# FBA Mtb inh = Mtb fructose-bisphosphate aldolase inhibition; P9WQA3; purified M. tuberculosis FBA, fluorescence read-out; inhibition, % at 1 µM; 360,000 compounds, 2.3% hits; AID 588726; in the data active = inhibition above about 27%
# Autofluor counter = counter-screen for toxin protease inhibitors: compound fluorescence. 360,000 compounds, 3.1% hits. fluorescence intensity (no concentration beside the values). compound autofluorescence counterscreen, microsphere flow cytometry; stronger effect = higher value; in the data active = fluorescence intensity above about 16000; inconclusive = no clear call, values can overlap the other calls
# BoNT A protease = BoNT A light chain protease inhibition. 360,000 compounds, 0.17% hits. multiplex microsphere protease substrate cleavage, flow cytometry. AID 588499. inhibition, % at 10 µM
# BoNT-F LC inh = blocks Botulinum neurotoxin F light chain protease; Multiplex microsphere protease cleavage assay, flow cytometry; inhibition, % at 10 µM; 360,000 compounds, 0.22% hits; AID 588497; in the data active = inhibition above about 35%, passing the limit was not always enough; inconclusive = no clear call, values can overlap the other calls
# GDH-TPI inh = GDH-TPI coupled enzyme inhibition counter-screen; 360,000 compounds, 1.2% hits; inhibition, % at 4.8 µM; GDH-TPI coupled enzyme counterscreen, NADH absorbance; in the data active = inhibition above about 30%
# Anthrax LF inh2 = anthrax lethal factor protease inhibition; P15917; 360,000 compounds, 0.12% hits; AID 588501; inhibition, % at 10 µM; multiplex microsphere protease cleavage assay, LF
# Hits are given with their value; i = inactive; ? = inconclusive; nt = no result given; + = active, no number. Only some compounds are listed: those with a hit (about 6.7% of all), similar ones and a draw of the others. Cut-off read from the data, not from the text of the source, unless noted: active = inhibition above about 30%; inconclusive = no clear call, values can overlap the other calls; inactive = below that.
SMILES,FBA Mtb inh,Autofluor counter,BoNT A protease,BoNT-F LC inh,GDH-TPI inh,Anthrax LF inh2
O=S(=O)(c1cc(Cl)ccc1Cl)N1CCNCC1,i,20984,i,i,i,i
CCN(CC)CC(=O)c1ccc(-c2ccccc2)cc1,i,i,i,i,i,i
CN1/C(=C\C(=O)COC(=O)CNC(=O)c2ccc3ccccc3c2)C(C)(C)c2ccccc21,i,i,?,?,i,?
C=CC(=O)NC(NC(=O)C=C)c1ccc(Br)cc1,i,21256,?,i,i,i
CCOC(=O)c1c(-c2cccs2)csc1NC(=O)COC(=O)c1c(C)noc1C,i,16276,i,i,i,i
O=C(CC1S/C(=N/N=C/c2cccs2)NC1=O)Nc1ccccc1F (stereo not drawn),i,i,i,i,33,i
NS(=O)(=O)c1ccc(CCNC(=O)c2cccnc2)cc1,i,20577,i,i,i,i
CN(Cc1ccccc1)C(=O)COC(=O)Cc1ccc(Cl)cc1,i,i,i,i,i,i
Cc1c(C(=O)Nc2nnc(C(F)(F)F)s2)oc2ccccc12,i,23455,i,i,i,i
O=C(N/N=C/C=N/NC(=O)c1ccco1)c1ccco1,i,i,i,i,54,i
CC(NC(=O)c1ccncc1)C(C)(C)C (stereo not drawn),i,21180,i,i,i,i
Cc1ccc(C(=O)Nc2nnc(C3CCCCC3)s2)o1,i,23882,i,i,i,i
COc1ccc(N=C2SCC(c3ccc([N+](=O)[O-])cc3)=NN2CCO)cc1,i,i,i,?,i,i
CCOC(=O)CNC(=O)COc1coc(CN2CCN(c3ccccc3F)CC2)cc1=O,i,i,38,i,i,i
COC(=O)C1=CN(C2CC2)C=C(C(=O)OC)C1c1ccccc1OC,157,i,i,i,i,i
Nc1nc(-c2ccccc2)c(-c2ccccc2)o1,i,nt,nt,nt,i,nt
C[C@@H]1CCCCCCCCCCC1=O,i,i,i,i,i,i
COc1ccc(/C=N\NC(=O)c2ccccc2F)cc1COc1ccc(F)cc1F,i,i,i,i,i,i
CCOC(=O)c1sc(NC(=O)Cn2nnc3sc4c(c3c2=O)CCCC4)nc1C,i,i,i,i,i,i
O=C(Cc1ccccc1)N/N=C/c1ccc2cccc(O)c2n1,i,i,i,i,i,i
CCOC(=O)N1CCN(C(=S)NC(C)(C)C)CC1,i,22858,i,i,i,i
COCCN(C(=O)c1csnn1)C(C(=O)NC1CCCCC1)c1sccc1C (stereo not drawn),i,23376,i,i,i,i
COCCn1c(=NC(=O)c2cc(-c3cccs3)nc3ccccc23)sc2cc(S(N)(=O)=O)ccc21,i,i,34,i,i,i
CCN1C(c2ccccc2)=C(c2ccccc2)S/C1=C\C=C1/SC(=S)N(C)C1=O,i,i,98,i,i,44
COc1ccc(OC)c(NC(=O)C2CCCC2)c1,i,i,i,i,i,i
SMILES,FBA Mtb inh,Autofluor counter,BoNT A protease,BoNT-F LC inh,GDH-TPI inh,Anthrax LF inh2
CCOC(=O)N1CCN(c2nc(C)c3c(n2)CC(C)CC3=O)CC1 (stereo not drawn),i,23668,i,i,i,i
Cc1c(O)ccc(C(=O)COc2ccc(F)cc2)c1O,i,i,i,i,32,i
Cc1cc(C)c(C#N)c(SCC(=O)c2ccccc2)n1,i,i,i,i,i,i
COc1ccc(S(=O)(=O)Nc2ccc3c(c2)C(=O)N([C@H](C)CO)C[C@H](C)[C@@H](CN(C)C(=O)Nc2ccc4c(c2)OCO4)O3)cc1,i,i,i,i,i,i
C=CCSc1ncccc1C(=O)NCc1ccccc1,i,21460,i,i,i,i
C=CCSc1ncccc1C(=O)NCCc1ccccc1,i,i,i,i,i,i
C=C(C)Cn1c2ccc(NC(=O)CCc3cccnc3)cc2c(=O)n1C,+,i,i,i,i,i
O=C(c1cccc(Br)c1)N1CCN(c2ccc(N3CCOCC3)nn2)CC1,i,?,i,i,i,?
N#Cc1cc2c(=O)n3ccccc3nc2n(Cc2ccco2)c1=NC(=O)c1ccco1,168,i,i,i,i,i
